Measured values taken from PubChem BioAssay (Tox21).
Calls of active or inactive are those of the source. Calls follow the shape of the dose curve; as a rule, active = well fitted curve in the direction sought with a large enough effect in the repeat runs; inconclusive = weak or mixed curves; inactive = flat fitted curve, though single readings scatter.

Experiment: qHTS assay to test for compound auto fluorescence at 590 nm (red) in HEK293 cells (AID 720679)
Conditions: red autofluorescence 540/590 nm; series mostly up to 91.3 µM
Excerpt: National Center for Advancing Translational Sciences [NCATS]
NIH Chemical Genomics Center [NCGC]
U.S. Environmental Protection Agency [EPA]
National Institutes of Environmental Health Sciences [NIEHS]
National Toxicology Program [NTP]
U.S. Food and Drug Administration [FDA]
Compound auto fluorescence often interferes with screening of the compound library against various biological targets and signaling pathways. Some of these compounds may have fluorophoric properties. Such properties may interfere with the assay outputs resulting in false positives and/or negatives. To decrease such complications and ensure the compound activities are relevant in terms of biological response, the Tox21 10K compound library was screened for auto fluorescence.
From the fluorophores used as reporter signals in our screening assays, the auto fluorescence equivalencies of compounds against three fluorophores have been evaluated: Triamterene, Fluorescein and Rose Bengal sodium for blue, green and red fluorescence, respectively. The fluorescence intensities were measured using Excitation/Emission wavelengths at 405/460nm, 485/535nm and 540/590nm for blue, green and red labels, respectively. This assay includes the red fluorescence data.
Tox21 Assay Protocol Summary:
2,000 HEK293 cells in 5 uL of culture medium containing 10% dialyzed FBS per well were dispensed into black wall/clear bottom 1536-well plates using a Multidrop Combi Dispenser (Thermo Scientific). The assay plates were incubated for 4-5 hr at 37C to allow cell attachment to the well bottom, followed by the transfer of 23 nL compound or DMSO vehicle by a pintool work station (Kalypsys, San Diego, CA). After the assay plates were incubated overnight at 37C and 5% CO2, fluorescence intensities in the assay plates were measured by an Envision (PerkinElmer, Shelton, CT) plate reader using three labels for measuring blue, green and red fluorescence at […] 460, 535 and 590nm respectively.

Which outcome does the source give for `CC(=O)c1ccccc1` here?
The outcome was “inactive”.

For `C=C(C)C(=O)O[C@H]1C[C@@H]2CC[C@@]1(C)C2(C)C`, which outcome is on record?
Its outcome is “inactive”.

With `Cc1cccnc1` as the compound, how does the outcome read?
Its outcome is “inactive”.

For `CCCSc1ccc2nc(NC(=O)OC)[nH]c2c1`, which outcome is on record?
The outcome was “inactive”.

For `C[Si](O[Si](C)(C)C)O[Si](C)(C)C`, which outcome is on record?
Its outcome is “inactive”.

With `CC(=O)Nc1cccc(O)c1` as the compound, how does the outcome read?
The outcome was “inactive”.

Which outcome does the source give for `O=c1[nH]nnc2ccccc12` here?
The outcome was “inactive”.

With `O=C(O)c1cc(O)c(O)c(O)c1` as the compound, how does the outcome read?
Its outcome is “inactive”.

For `CCCCN(CCCC)CCCC`, which outcome is on record?
The outcome was “inactive”.

With `CCCC(C)=O` as the compound, how does the outcome read?
The outcome was “inactive”.

With `COc1ccc(Cl)cc1C(=O)NCCc1ccc(S(=O)(=O)NC(=O)NC2CCCCC2)cc1` as the compound, how does the outcome read?
Its outcome is “inactive”.

With `COc1cc(Cc2cnc(N)nc2N)cc(OC)c1OC` as the compound, how does the outcome read?
Its outcome is “inactive”.

For `CCCCCCCCCCCCCCO`, which outcome is on record?
The outcome was “inactive”.

For `O=C(Oc1ccccc1)c1ccccc1`, which outcome is on record?
Its outcome is “inactive”.

Which outcome does the source give for `CC1=C(C)S(=O)(=O)CCS1(=O)=O` here?
Its outcome is “inactive”.

With `N[C@@H](Cc1cc(I)c(Oc2cc(I)c(O)c(I)c2)c(I)c1)C(=O)O` as the compound, how does the outcome read?
The outcome was “inactive”.

For `O=C(OCCOCCOC(=O)c1ccccc1)c1ccccc1`, which outcome is on record?
The outcome was “inactive”.

With `CC(c1cc2ccccc2s1)N(O)C(N)=O` (stereo not given) as the compound, how does the outcome read?
Its outcome is “inactive”.

For `CC(C)(N)CO`, which outcome is on record?
Its outcome is “inactive”.

Which outcome does the source give for `CC(=O)CC(=O)Nc1ccccc1C` here?
Its outcome is “inactive”.

With `COc1ccc2cc([C@H](C)C(=O)O)ccc2c1` as the compound, how does the outcome read?
The outcome was “inactive”.

Which outcome does the source give for `CCCCCOC(C)=O` here?
The outcome was “inactive”.

For `C=CCNC(N)=S`, which outcome is on record?
The outcome was “inactive”.

Which outcome does the source give for `CCC(O)OCCCOC` (stereo not given) here?
The outcome was “inactive”.

With `CN(C)CCCN` as the compound, how does the outcome read?
The outcome was “inactive”.

With `CC1=CCC2CC1C2(C)C` (stereo not given) as the compound, how does the outcome read?
The outcome was “inactive”.

For `O=c1[nH]c(=O)n([C@H]2C[C@H](O)[C@@H](CO)O2)cc1Br`, which outcome is on record?
Its outcome is “inactive”.

For `COCCCOc1ccnc(CS(=O)c2nc3ccccc3[nH]2)c1C` (stereo not given), which outcome is on record?
The outcome was “inactive”.

With `Cc1ccc(S(N)(=O)=O)cc1` as the compound, how does the outcome read?
The outcome was “inactive”.

Which outcome does the source give for `O=C(O)c1ccccc1C(c1ccc(O)cc1)c1ccc(O)cc1` here?
The outcome was “inactive”.

With `C=CCOC(=O)c1ccccc1C(=O)OCC=C` as the compound, how does the outcome read?
Its outcome is “inactive”.

Which outcome does the source give for `CCCCC(CC)COC(=O)CS` (stereo not given) here?
The outcome was “inactive”.

For `CCCCCCCCCCCCS`, which outcome is on record?
The outcome was “inactive”.

For `CCCCCCCCCCCCOCCO`, which outcome is on record?
Its outcome is “inactive”.

Which outcome does the source give for `C=C(C)C(=O)Nc1ccc(Cl)c(Cl)c1` here?
The outcome was “inactive”.

With `CC1CCC(C(C)C)C(O)C1` (stereo not given) as the compound, how does the outcome read?
The outcome was “inactive”.

Which outcome does the source give for `CCN(CC)CCCC(C)Nc1ccnc2cc(Cl)ccc12` (stereo not given) here?
The outcome was “inactive”.

With `CCCCCCCCC/C=C/CC1CC(=O)OC1=O` (stereo not given) as the compound, how does the outcome read?
Its outcome is “inactive”.

With `c1ccc(OCCOc2ccccc2)cc1` as the compound, how does the outcome read?
The outcome was “inactive”.

For `CC(=O)Nc1ccccc1`, which outcome is on record?
Its outcome is “inactive”.
